# High-throughput results as filed in PubChem BioAssay.
# The list is not random: actives were taken first. Their share in the collection is about 3.6%.
# Bead autofluor = counter-screen for toxin protease inhibitors: compound fluorescence. compound autofluorescence counterscreen, microsphere flow cytometry; active compounds read high. fluorescence intensity (no concentration beside the values). actives 3.1% (n = 360,000). AID 624483; in the data active = fluorescence intensity above about 16000; inconclusive = no clear call, values can overlap the other calls
# MazEF act = MazEF (E. coli) toxin RNase activation; FAM/BHQ RNA-DNA oligo cleavage fluorescence, 5 h; activation, % at 20 µM; actives 0.32% (n = 350,000); AID 504720; in the data active = activation above about 50%
# Target sequence (P0AE70 whole entry, looked up): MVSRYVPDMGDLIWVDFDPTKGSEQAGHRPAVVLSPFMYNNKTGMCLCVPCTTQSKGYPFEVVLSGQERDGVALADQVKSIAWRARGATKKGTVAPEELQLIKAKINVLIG
# BoNT A protease = blocks Botulinum neurotoxin A light chain protease | inhibition, % at 10 µM | actives 0.17% (n = 360,000) | AID 588499 | multiplex microsphere protease substrate cleavage, flow cytometry; also: plate controls were buffer without enzyme for full effect and enzyme alone for no effect
# BoNT-F LC inh = blocks Botulinum neurotoxin F light chain protease; Multiplex microsphere protease cleavage assay, flow cytometry; inhibition, % at 10 µM; actives 0.22% (n = 360,000); in the data active = inhibition above about 35%, passing the limit was not always enough; inconclusive = no clear call, values can overlap the other calls; also: plate controls were buffer without enzyme for full effect and enzyme alone for no effect
# Anthrax LF prot = inhibitors of Bacillus anthracis lethal factor protease; P15917; multiplex microsphere protease cleavage assay, LF; inhibition, % at 10 µM; actives 0.12% (n = 360,000); AID 588501; also: plate controls were buffer without enzyme for full effect and enzyme alone for no effect
# * hit, by the source's call; i = inactive; ? = inconclusive; nt = no result given. Rule as the data show it, unless noted: active = inhibition above about 30%; inconclusive = no clear call, values can overlap the other calls; inactive = below that.
SMILES,Bead autofluor,MazEF act,BoNT A protease,BoNT-F LC inh,Anthrax LF prot
C=CCn1cnc2c(c1=O)c1nc3ccccc3nc1n2/N=C/c1cccc(OC)c1,21328*,8,?,8,0
Cc1cccc(N2CN(S(=O)(=O)c3cccc([N+](=O)[O-])c3)c3nc4ccccc4nc32)c1,3640,-8,0,-12,0
CCOc1ccc(OCC)c(-c2c(=O)n(OCc3ccccc3Br)c3ccccc3[n+]2[O-])c1,22784*,2,0,-3,1
CCOc1nc(NCCc2ccc(OC)c(OC)c2)nc(NC(C)(C)CO)n1,16988*,1,-2,-4,-2
CCOC(=O)CC(=O)CSc1nc2ccccc2c(=O)n1-c1ccc(C(=O)NCCOC)cc1,16847*,2,-1,-1,-2
COCCOC(=O)C1=C(C)NC(=O)NC1c1ccco1 (stereo not given),5876,4,0,-13,3
CC(OC(=O)c1cccnc1SCc1cc(=O)n2ccccc2n1)c1ccccn1 (stereo not given),16644*,-1,-3,-5,-4
Cc1c(C)n2c(SCC(=O)N3CCN(c4ccccc4)CC3)nnc2[nH]c1=O,5162,4,3,-4,2
O=C1CCc2cc(S(=O)(=O)Nc3cccc(F)c3)cc3c2N1CC3,?,6,3,-12,-1
CCCCOC(=O)c1ccc(NC(=O)c2ocnc2C)cc1,24702*,2,?,-4,0
CC1(C)OC(=O)C(=NNc2ccc(Cl)cc2)C(=O)O1,22457*,-1,-4,-7,-1
COc1ccccc1C(=O)Nc1sc2c(c1C#N)CCC2,3203,80*,2,1,4
COc1ccc(-c2cc(CCCC(=O)NCCc3ccc(OC)cc3OC)no2)cc1,24435*,-23,-2,-2,-2
c1csc(-c2nnc(Cc3cccc4ccccc34)o2)c1,23714*,-5,?,-6,-3
COc1cc(-c2cc(NC(C)=O)c3ncc(-c4ccc(C(C)=O)cc4)n3c2)cc(OC)c1OC,3793,nt,1,-1,-1
CSc1nc2nccc(/C=C\c3ccccc3)n2n1,21761*,0,?,2,-1
CCC1CN(C(=O)NCc2ccc(C)cc2)c2cc(Cl)ccc2O1 (stereo not given),3539,-7,-3,11,13
CCOc1ccc(C(=O)N(CN2CCCC2=O)c2ccccc2)cc1,19439*,-5,?,0,0
CCN(C(=O)COC(=O)/C=C/c1ccc(OC(F)F)c(OC)c1)C1CCS(=O)(=O)C1 (stereo not given),3620,4,0,-4,-5
O=C(Nc1ccccc1C(F)(F)F)N1CCN(c2ccc3nncn3n2)CC1,20519*,2,-2,-4,-4
COc1ccccc1CC(=O)Nc1ccccc1O,20480*,2,8,14,-6
CCOC(=O)c1ccc(S(=O)(=O)Nc2cc(S(=O)(=O)Nc3ccc(OC)cc3)ccc2O)cc1,3511,3,0,-4,-7
COCCNC(=O)CSc1nc2cc(OC)c(OC)cc2c(=O)n1Cc1ccc(OC)cc1,22751*,5,?,0,-1
CCOc1ccc(NC(=O)CSc2nnc(-c3ccccn3)n2N)cc1,16005,3,1,-1,-4
Cc1ccc(N(CN2CCCC2=O)C(=O)c2ccc(OC(C)C)cc2)cc1,19242*,8,?,1,-2
SMILES,Bead autofluor,MazEF act,BoNT A protease,BoNT-F LC inh,Anthrax LF prot
Cc1cc(C)c2[nH]c(=O)c(C(c3nnnn3CC3CCCO3)N3CCCC(C)C3)cc2c1 (stereo not given),11124,15,0,9,-9
CCOC(=O)C1(Cc2ccccc2C)CCCN(C(=O)c2ccoc2)C1 (stereo not given),4417,5,1,-2,-1
CCN(CC)c1ccc2cc(-c3nc4ccccc4n3C)c(=O)oc2c1,16417*,i,1,0,3
COc1ccc(-c2[nH]ncc2-c2cnn(-c3ccccc3)c2)c(O)c1,22408*,-1,0,-4,-1
CC(Sc1nnnn1C)C(=O)Nc1ccccc1 (stereo not given),4532,-20,1,5,-1
O=C(CCn1c(=O)[nH]c2ccsc2c1=O)N1CC(=O)N(CCc2ccccc2)C(=O)C1,23732*,0,?,-6,0
CC(C)NC(=O)N(C)C[C@H]1Oc2ccc(NS(=O)(=O)c3ccc(F)cc3)cc2C(=O)N([C@H](C)CO)C[C@@H]1C,4025,3,0,-6,-2
CN1CCC(N2CC3CC(C2)c2cccc(=O)n2C3)CC1 (stereo not given),24622*,12,-2,-6,0
COc1ccc(-c2csc(C)n2)cc1,8707,3,1,10,1
Cc1ccc(/C=C2/SC(=S)N(c3ccc(S(=O)(=O)Nc4nccs4)cc3)C2=O)cc1,2972,-8,4,?,4
